The structures appear in SMILES notation. Among all 69,000 compounds or so, about 8,600 (12%) showed an effect of 50% or more. The list comes from a sample in which strong results are over-represented; it also holds similar structures and randomly drawn compounds.

This assay relates to Plasmodium berghei. Nature of the assay: Screen against P. berghei liver stage (PbLuc), transformed with Luciferase, at 10uM. The format is functional, HepG2. Conditions: tested at 10 uM.
As for `c1ccc(COC[C@H]2CC[C@H]3[C@H](CCN3c3ncccn3)O2)nc1`, the INHIBITION is recorded as 26.4%.

For `COc1cccc(CC(=O)N2CCC(Cc3nnc(SC)n3C)CC2)c1`, the INHIBITION worked out at 31.3%. For `Cc1ccc(CN2CCc3onc(C(=O)NC(C)C)c3C2)o1`, the INHIBITION is given as 45.4%. For `Cc1ccc(CN2CCC3(C2)C(=O)N(CC(N)=O)c2ccccc23)s1` (stereo not drawn) the value was 32.5%; for `CC(=O)Nc1cccc(OCCNC(=O)N(C)Cc2ccccc2)c1`, 80.8%; for `CC(C)c1nn(C)c(N(C)C)c1CNCc1ccc2c(c1)OCO2`, 3.75%. Under `CCN1CC(C(=O)N2CCN(CCn3cccc3)CC2)CCC1=O` (stereo not drawn) stands 6.69%.

For `COCc1ccc(C(=O)NCCCNc2ccc(C(F)(F)F)cn2)cc1`, the INHIBITION came to 24.15%.

Turning to `Cc1noc(C)c1CN1CC2(CCN(Cc3c[nH]cn3)CC2)CC1=O`, the INHIBITION came out at -27.6%. For `O=C(NCc1ccco1)[C@H]1C[C@@H]2CCN(c3cccc(F)c3)C[C@H]2O1` the value was 44.1%; for `CNC(=O)c1sc2ncccc2c1C1CCN(C(=O)CCOC)C1` (stereo not drawn), -7.525%; for `CC(C)COC1CCN(S(=O)(=O)Cc2cccc(F)c2)CC1`, 20.9%. Under `CC(C)Nc1nc(N2CCCC2)nc2c1CN(c1ncc(F)cn1)CC2` stands 65.8%; under `Cc1nc(CN2CCC3(CCCN(C(=O)c4cnccn4)C3)C2)cs1` (stereo not drawn), -2.46%; under `O=C(NCc1ccc2c(c1)CCCO2)C1CNCCO1` (stereo not drawn), 12.9%.

In the case of `O=c1ccc(-n2ccnc2)nn1CCNS(=O)(=O)c1ccccc1Cl`, the INHIBITION is recorded as 35.1%.

Regarding `Cn1c2ccccc2c2ncn(CCN3CCOCC3)c(=O)c21`, the INHIBITION stood at 63.6%. Regarding `CN1CCN(CCO)C(=O)C12CCN(c1nccs1)CC2`, the INHIBITION was 23.1%.

As for `Cc1c(Cl)cccc1S(=O)(=O)N1C[C@H]2CC[C@@H](C1)N(C)C2=O`, the INHIBITION is recorded as 0.546%. Under `CCc1ccccc1NC(=O)CCc1cnn(C)c1` stands 34.2%.

Consider `Cn1ccnc1CN1CCO[C@H]2C(CNC(=O)c3ccco3)CC[C@@H]21` (stereo partly drawn), for which the INHIBITION was found to be 16.9%. Under `Cc1nn(C)c(C)c1C1CCCN1C(=O)Cc1cn2ccsc2n1` (stereo not drawn) stands 21.1%. For `COC1COC2(CCN(Cc3ccccc3F)CC2)C1` (stereo not drawn) the value was 3.25%; for `CC(C)[C@@H]1CN(C(=O)C2(c3ccccc3)CC2)C[C@H]1C(=O)O`, 50.1%.

Take `O=C(CN1CCOC(Cn2cccn2)C1)Nc1nncs1` (stereo not drawn): the INHIBITION is 41.2%.

With `CC(C)(C)NC(=O)CN1CCCN(Cc2cc(C#N)ccc2F)CC1`, the INHIBITION is on record as -24.9%.

For `Cc1nn(C)c(C)c1NC(=O)CN1CCN(c2nccs2)C(C)C1` (stereo not drawn), the INHIBITION was 21.6%.

As for `c1cnnc(N2CCCC2CNCc2nc(-c3ccsc3)no2)c1` (stereo not drawn), the INHIBITION was 27.9%. Regarding `Cc1nc(CN2CCCCC2Cn2cncn2)nc2ccccc12` (stereo not drawn), the INHIBITION amounted to 51.3%.

For `Cc1nc(Nc2ncc(C)s2)cc(C2CCCN2)n1` (stereo not drawn), the INHIBITION was 67.15%.

Regarding `COc1ccccc1CC(=O)N1CCC(NCc2ccncc2)CC1`, the INHIBITION is given as 22.275%. Take `O=C([C@H]1C[C@H]2OCC[C@H]2N(Cc2ccco2)C1)N1CCCO1`: the INHIBITION is 34.6%. `Cc1ccccc1OC1CCN(CC(=O)Nc2ccn(C)n2)CC1`: the INHIBITION came out at 15.1%. For `CC(O)c1cn(CC2CCN(C(=O)c3cccc(N(C)C)c3)CC2)nn1` (stereo not drawn) the value was 55.7%. For `Cc1ccc(C(=O)N2CCC3(CC2)CC(N2CCCC2)C3)cc1` the value was 39.9%. For `CCOC(=O)CCC(=O)NC(C)c1ccc(NC(=O)CC)cc1` (stereo not drawn) the value was 37.1%; for `COC(=O)C(c1cc(F)ccc1F)N(C)C(=O)c1ccccn1` (stereo not drawn), 36.1%. For `Cc1cccc(N2CCC(N3CCC4(CN(C)C(=O)O4)C3)CC2)c1C` (stereo not drawn), the INHIBITION was 64.4%. For `CCc1n[nH]c(C2CN(C(=O)CCc3cscn3)CCO2)n1` (stereo not drawn) the value was 7.42%. For `CCOCc1ccccc1NC(=O)NCC(C)(O)c1cccs1` (stereo not drawn) the value was 0.734%; for `CCN(C)C(=O)Nc1cc(F)c(OC)cc1F`, 14.9%; for `COc1ccc(NC(C)c2nnnn2-c2ccccc2)cn1` (stereo not drawn), 18.3%.

As to `Cn1c(N2CCOCC2)nc2cc(C(=O)NCc3cccnc3)ccc21`, the INHIBITION is recorded as 48.2%. For `CCc1noc(C2CCCCN2C(=O)c2cc(C)on2)n1` (stereo not drawn) the value was 22.6%; for `O=C1N(CC2CCC2)CCCC12CCN(S(=O)(=O)c1cccnc1)C2` (stereo not drawn), -21.8%; for `O=c1ccc(-n2ccnc2)nn1CCNS(=O)(=O)c1ccc(F)c(Cl)c1`, -1.99%.

Consider `Cc1ncc(CC(=O)N2CCC3(CCC(=O)N(CCO)C3)CC2)c(=O)[nH]1`, for which the INHIBITION is listed as 46.1%. Under `COc1cc2nc(NCCN3CCNC3=O)cc(C)c2cc1OC` stands -13.4%; under `NC(=O)CCN1CCc2onc(-c3ccccc3F)c2C1`, -62.1%. Under `OC1CCN(c2cncc(CCC3CCCN3)n2)CC1` (stereo not drawn) stands 9.575%.

For `COc1ccc(OC)c(CN2CCc3nc4ccsc4c(=O)n3CC2)c1`, the INHIBITION is reported as 14.7%. In the case of `Cc1cc(-c2cnc(NC3CC3)nc2-c2ccoc2C)on1`, the INHIBITION is given as 58.1%. In the case of `CC(C)C1Nc2ccccc2C(=O)N1CC(=O)Nc1nc2c(s1)CCC2` (stereo not drawn), the INHIBITION was 16.5%. Under `Cc1cnn(CC2CCCN2C(=O)c2ccc(-n3cccn3)nc2)c1` (stereo not drawn) stands 16.2%. Under `Cc1cc(-c2nn3c(C4CCC4)nnc3s2)on1` stands 34.6%. In the case of `Cc1nn(CC(C)C)c(N(C)C)c1CNCc1cccnc1N(C)C`, the INHIBITION came to 43.7%. As for `O=C(NCCc1cccs1)[C@]12COC[C@H]1CN(Cc1ccccn1)C2`, the INHIBITION is reported as 24.9%. For `O=C(Nc1nnc(C2CC2)s1)NC1CCOc2ccccc21` (stereo not drawn) the value was 54.4%; for `CCC(=O)N1CCN(CCn2cccn2)c2ncccc2C1`, 43%; for `CCC(CC(=O)Nc1ccc2c(c1)CC(=O)N2)c1ccccc1` (stereo not drawn), 49.1%. For `CCCNC(=O)Nc1ncc(-c2cccnc2)s1`, the INHIBITION is reported as 15.5%. Under `c1cc2c(cc1Cn1cc(C3CCCNC3)nn1)CCCO2` (stereo not drawn) stands 16.7%; under `COc1cccc(-c2nc(CC(=O)NC3(C)CCS(=O)(=O)C3)cs2)c1` (stereo not drawn), -10.1%; under `CCC(C)N(Cc1cnc(NC(C)C)nc1)Cc1ccsc1` (stereo not drawn), 30.4%. Turning to `CCSc1cncc(NCc2ccc(N3CCNC(=O)C3)cc2)n1`, the INHIBITION turned out to be 82.2%. Under `Cc1cccc(N2Cc3c(NC4CCCC4)ncnc3N(C)CC2=O)c1` stands 7.66%. Under `Cc1noc(C)c1CN1C[C@@H]2COC[C@H](C(=O)N3CCCCO3)[C@@H]2C1` stands 50.6%; under `COCCn1cnnc1CNc1cc(C)nc2c(C)c(C)nn12`, 15.5%; under `O=C1O[C@@H]2CN(Cc3cc4ccccc4s3)C[C@@H]2N1Cc1ccccn1`, 36.5%.

On to `CCC(C(=O)NCc1ccn(-c2ccc(F)cc2)n1)N1CCCC1=O` (stereo not drawn), for which the INHIBITION was 2.82%. Under `O=C(NCc1ccc2nonc2c1)C1CCN(C(=O)C2CCC2)CC1` stands -119%; under `CCN1CCC2(CC1)CN(C(=O)c1cccnc1)c1ccc(Cl)cc12`, 60.2%; under `CNC(=O)Cc1ccc(NC(=O)NCc2ncc(C)s2)cc1`, 64%.

The values above are taken from ChEMBL document CHEMBL4513216, “Probing the Open Global Health Chemical Diversity Library for Multistage-Active Starting Points for Next-Generation Antimalarials” (ACS Infect Dis, 2020).
